Source: PubChem (several laboratories)
eIF4E-4G inh = eIF4E–eIF4G protein interaction inhibitors, primary screen, biochemical, uHTS, TR-FRET, eIF4GI fragment; TR-FRET eIF4E-eIF4GI(517-606) binding, 2 h; 0.37% of 220,000 active; Eukaryotic translation initiation factor 4E (Mus musculus) + Eukaryotic translation …; inhibition, % at 21.7 µM;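 active = inhibition above about 30%, limit read from the data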;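 also: 0% = full FRET control wells and 100% = background wells lacking eIF4GI fragment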
Mcl1 Noxa PPI = Mcl-1/Noxa binding inhibitors, primary screen, biochemical, TR-FRET, 1536-well | Induced myeloid leukemia cell differentiation protein Mcl-1 (Homo sapiens), Q07820 | AID 1022, 2008 | 1.5% of 220,000 active | inhibition, % at 21.7 µM | TR-FRET Mcl-1/Noxa peptide binding, 2 h;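 active = compounds that cut the protein-peptide binding signal by more than 50% relative to plate controls in a single-dose test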;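 also: His-tagged Mcl-1 with rhodamine Noxa BH3 peptide and terbium anti-His antibody; 0% = Mcl-1 plus Noxa peptide wells and 100% = peptide-only wells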
Target sequence (Q07820 whole entry, looked up): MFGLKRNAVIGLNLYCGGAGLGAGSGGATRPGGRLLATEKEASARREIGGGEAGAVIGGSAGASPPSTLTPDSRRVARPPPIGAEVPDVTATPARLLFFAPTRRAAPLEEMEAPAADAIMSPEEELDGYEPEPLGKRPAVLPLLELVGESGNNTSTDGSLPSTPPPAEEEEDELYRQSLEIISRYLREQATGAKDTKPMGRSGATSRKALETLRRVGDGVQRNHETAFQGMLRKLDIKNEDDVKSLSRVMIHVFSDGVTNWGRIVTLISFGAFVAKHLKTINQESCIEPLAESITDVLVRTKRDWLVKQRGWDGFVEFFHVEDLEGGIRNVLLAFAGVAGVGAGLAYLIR
MCL1 BIM primary = inhibitors of MCL1 binding to BIM-BH3, primary screen, biochemical, fluorescence polarization | inhibition, % at 10.9 µM | 0.68% of 320,000 active | GST-MCL1 / FITC-Bim-BH3 fluorescence polarization | AID 2057, 2009 | Induced myeloid leukemia cell differentiation protein Mcl-1 (Homo sapiens), Q07820;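 active = inhibition above the mean inhibition of all tested compounds plus 3 SD, set per campaign, cut at about 40% in these data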;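 also: 0% = DMSO wells and 100% = unlabeled Bim-BH3 peptide control; higher means more loss of mP so more displacement of Bim peptide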
Bim-Mcl-1 = inhibitors of Bim peptide binding to Mcl-1, primary screen, biochemical, bead-based flow cytometry, multiplex; Induced myeloid leukemia cell differentiation protein Mcl-1 (Homo sapiens), Q07820; Bim peptide-Mcl-1 binding; inhibition, % at 10 µM; 0.1% of 190,000 active; AID 1009, 2008; in the data active = inhibition above about 40%;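 also: 0% = no compound tracer wells and 100% = peptide blocker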
14-3-3 Bad PPI = inhibitors of 14-3-3 zeta/Bad binding, primary screen, biochemical, TR-FRET, bovine 14-3-3 zeta; TR-FRET 14-3-3zeta/Dy647-pBad peptide displacement, 1 h; 14-3-3 protein zeta/delta (Bos taurus), P63103; 0.71% of 220,000 active; inhibition, % at 21.7 µM;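 active = inhibition above about 70%, limit read from the data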;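 also: 0% = full 14-3-3 plus peptide FRET controls and 100% = background without 14-3-3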
Target sequence (P63103 whole entry, looked up): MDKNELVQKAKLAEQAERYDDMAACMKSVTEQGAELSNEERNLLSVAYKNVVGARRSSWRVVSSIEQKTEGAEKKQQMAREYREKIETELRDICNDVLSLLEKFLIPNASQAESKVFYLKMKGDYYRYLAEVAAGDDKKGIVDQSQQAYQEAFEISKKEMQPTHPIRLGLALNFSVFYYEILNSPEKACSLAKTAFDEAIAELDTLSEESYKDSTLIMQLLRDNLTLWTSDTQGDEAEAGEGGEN
Mcl1 Bid PPI = Mcl-1/Bid binding inhibitors, primary screen, biochemical, TR-FRET, 1536-well. Induced myeloid leukemia cell differentiation protein Mcl-1 (Homo sapiens), Q07820. TR-FRET Mcl-1/Bid-Dy647 peptide binding. inhibition, % at 21.7 µM. 0.97% of 220,000 active;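 active = compounds that cut the binding signal by more than half at the single screening dose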;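 also: His-tagged Mcl-1 with europium anti-His antibody binding Bid BH3 peptide; 0% = Mcl-1 plus peptide wells and 100% = peptide-only wells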
Active calls of the source: *; . = not tested or not shown; [ ] = another dose, or the depositor's remark. A selection: hits, their analogues and other compounds. The true share with any hit is near 2.6%.

SMILES	eIF4E-4G inh	Mcl1 Noxa PPI	MCL1 BIM primary	Bim-Mcl-1	14-3-3 Bad PPI	Mcl1 Bid PPI
CN(C)c1ccc(C(CC(=O)O)NC(=O)c2ccc(Cl)cc2)cc1 (configuration not stated)	.	52*	2	2	.	-91
COc1cc(C2C(C#N)=C(N)Oc3cc(C)oc(=O)c32)cc2c1OCO2 (configuration not stated)	2	51*	2	0	27	-6
COc1ccc(CCNC(=O)CC(c2ccccc2)c2cccc(C)c2O)cc1OC (configuration not stated)	4	13	0	-1	3	-22
CN(Cc1ccccc1)Cc1nc2c([nH]1)c(=O)[nH]c(=O)n2C	2	.	11	-4	-6	97*
O=C(Nc1cc(Cl)cc(Cl)c1)C(NCCO)c1ccccc1 (configuration not stated)	0	6	6	0	80*	38
O=C(/C=C/c1ccco1)c1ccccc1O	82*	0	-1	0	-4	-30
Cc1ccc(S(=O)(=O)Nc2cc(C)c(O)cc2C)cc1	1	23	6	1	-1	-29
Cc1ccc(-c2nn(CC(=O)NCc3cc(-c4nn(C)c(=O)c5ccccc45)ccc3C)c(=O)c3ccccc23)cc1	26	-48	3	1	72*	79*
Cc1c(/C=N/Nc2ccc(F)cc2)c(O)n(C)c(=O)c1C#N	-5	60*	8	0	-11	-32
O=C(O)c1cc(-c2cc(C(=O)O)c3ccccc3n2)nc2ccccc12	.	.	8	.	.	.
O=C(NCCc1ccccc1)[C@@H]1CC=C[C@@H]2CCN(C3CCCCC3)C(=O)[C@@H]21	.	.	3	.	.	.
COc1ccc2[nH]c(=O)c(CNC3CCCCC3)cc2c1	0	4	-2	-2	16	70*
CN(C)c1ccc(NC(=O)CCCc2ccccc2)cc1	0	79*	20	-1	10	7
COc1ccc(/C=N/NC(=O)CCN2CCN(c3ccccc3)CC2)c(OC)c1OC	0	22	-1	-3	-9	-18
Cc1cc(NC2C3CC4CC(C3)CC2C4)n2nnnc2n1 (configuration not stated)	4	27	2	0	1	76*
COc1ccc2[nH]cc(C3N4CC5(C)CN3CC(C)(C4)C5=O)c2c1 (configuration not stated)	1	3	5	2	2	55*
CCN(CC)c1ccc(NC(=O)OC)cc1	5	68*	-13	3	-21	-53
O=c1oc2ccccc2c(O)c1/C=N/c1ncccn1	.	.	-6	.	.	.
COc1ccc(OC)c(CCNC(=O)Cn2sc3nc(C)cc(C)c3c2=O)c1	-3	56*	16	-10	6	-19
O=C(NCCO)c1nc(C(=O)c2ccccc2)c2ccccc2n1	.	.	5	.	.	.
Cc1ccc(-n2nc(-c3ccco3)cc2C(=O)O)c(C)c1	40*	79*	.	0	65	-42
N=c1cc(C2(O)CCCCC2)n2c(nc3ccccc32)s1	4	0	2	2	0	98*
Cc1ncc(CO)c(/C=N/NC(=S)Nc2cccc(Cl)c2)c1O	-5	15	12	-2	-10	-74
CCn1nnc2cc(C(=O)Nc3cc(OC)cc(OC)c3)ccc21	.	.	1	.	.	.
CCOC(=O)c1c(C)oc2c1c(C=NCc1ccccn1)c(O)c1ccccc12	-1	1	.	0	12	-28
SMILES	eIF4E-4G inh	Mcl1 Noxa PPI	MCL1 BIM primary	Bim-Mcl-1	14-3-3 Bad PPI	Mcl1 Bid PPI
CCOC(=O)C(Cc1ccccc1)C(=O)Nc1cccc(C)c1 (configuration not stated)	2	-8	10	-2	-4	-15
Cc1cc(/C=N/NC(=O)c2ccncc2)c(C)n1-c1ccccc1	6	18	-2	-4	-5	-23
Cc1ccccc1C(=O)N/N=C/c1ccsc1C	2	-7	-12	-4	5	-15
CCOc1ccc2nc(Cl)c(C3CC(c4ccco4)=NN3S(C)(=O)=O)cc2c1 (configuration not stated)	-1	-1	9	.	1	0
CCC1(C)Cc2sc3c(=O)[nH]c(=S)[nH]c3c2CO1 (configuration not stated)	-1	54*	8	-5	-6	-24
CCOC(=O)C1=C(C)NC(=O)NC1c1c(C)nn(-c2ccccc2)c1Cl (configuration not stated)	3	-84	13	2	93*	19
CC(Sc1nnc(-c2ccncc2)n1C)C(=O)Nc1nccs1 (configuration not stated)	.	.	0	.	.	.
Cc1ccc(C2C(C#N)=C(N)SC(N)=C2C#N)o1	19	84*	-1	2	27	11
COc1ccccc1C(=O)N/N=C(\C)c1ccc(NC(=O)Cc2ccccc2)cc1	.	.	1	.	.	.
O=C(OCc1cccc(F)c1)c1ccc2c(=O)n3c(nc2c1)CCC3	8	-3	-15	.	10	61*
COc1cc(C2/C(=C(/O)c3ccccc3)C(=O)C(=O)N2c2ccccn2)ccc1O (configuration not stated)	82*	17	4	0	-14	-46
CCOC(=O)C1(Cc2cccc(Cl)c2)CCCN(C(=O)CN2C(=O)CSC2=O)C1 (configuration not stated)	.	.	10	.	.	.
CC(C)c1ccc2nc(SCC(=O)NCC3CCCO3)c(C#N)cc2c1 (configuration not stated)	.	.	10	.	.	.
CCOC(=O)c1c(-c2ccccc2)csc1NC(=S)NC	-1	55*	2	-11	-20	-58
CC(NC(=O)C(=O)N/N=C\c1cccc([N+](=O)[O-])c1)c1ccccc1 (configuration not stated)	-1	8	8	-1	4	-3
COc1ccc(-n2cc(-c3ccccc3)[nH]c2=S)cc1	-1	11	-5	-16	-4	-102
Cc1ccn2c(NC(=O)c3ccccc3)c(-c3cccs3)nc2c1	5	-2	7	-3	70*[fluorescence artefact?]	-21
COC(=O)CCC(=O)OC1(C)C(=O)C2=CN(Cc3ccco3)C(c3ccc(OC)cc3)=CC2=C(Br)C1=O (configuration not stated)	.	.	49*	.	.	.
COc1cc(/C=N\Nc2nc(-c3ccc(C)cc3)c(NC(C)=O)s2)ccc1O	2	83*	1	.	3	-53
CCOC(=O)c1nnn(-c2nonc2N)c1CN1CCc2ccccc2C1	3	-6	4	-5	1	-17
